Potency data for 21 molecules are collected here from PubChem BioAssay (NCATS).

Records with an inconclusive call do not appear. A number with no mark means an inactive call. Calls of active or inactive are those of the source. The call rests on the fitted dose curve; in most records, active means well fitted curve in the direction sought with a large enough effect; inconclusive means small, poorly fitted or top-dose-only effect, or another doubt; inactive means no such curve, though single readings can be large; an effect the other way counts as inactive or inconclusive.

Experiment [1] can be described thus: qHTS of pediatric cancer cell lines to identify multiple opportunities for drug repurposing: Primary screen for SK-N-SH cells (AID 1347098). Further: nearly all actives have a fitted effect of over 65% in size. Further: potency means the concentration at half of the fitted maximal effect. In short, it runs like this:
(§1)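 Cells (500-1,000/well) rested 5 h, then received compounds for 48 h; metabolically active cells were measured by CellTiter-Glo luminescence. Final concentrations spanned up to 46 µM (MIPE, 11-point) or 0.59 nM-46 µM (NPC, 8-point) in primary screens, 11-point in follow-ups.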
A general note: Quantitative high-throughput screening tests each substance at several concentrations.

Experiment [2] is described as follows: qHTS of pediatric cancer cell lines to identify multiple opportunities for drug repurposing: Primary screen for NB1643 cells (AID 1347099). Further: nearly all actives have a fitted effect of over 50% in size. Further: potency means the concentration at half of the fitted maximal effect. In short, it runs like this:
(§2)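 Primary screen of approved and investigational compounds on cells in growth media at 37 degrees C, 5% CO2. MIPE set at 11-point and NPC set at 8-point dilutions; viability scored by ATP-based luminescence at 48 hours.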

Experiment [3] is described as follows: qHTS of pediatric cancer cell lines to identify multiple opportunities for drug repurposing: Primary screen for LAN-5 cells (AID 1347100). Further: potency means the concentration at half of the fitted maximal effect. In short, it runs like this: (§3)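 Cells (500-1,000/well) in growth media were settled 5 h at 37 degrees C, then given compounds for 48 h. Viability was read as CellTiter-Glo luminescence. Primary runs used MIPE at 11 points (0.78 nM-46 µM) and NPC at 8 points (0.59 nM-46 µM); follow-ups used 11 points.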

Experiment [4] is described as follows: qHTS of pediatric cancer cell lines to identify multiple opportunities for drug repurposing: Primary screen for BT-12 cells (AID 1347101). Further: nearly all actives have a fitted effect of over 25% in size. Further: potency means the concentration at half of the fitted maximal effect. In short, it runs like this: as §1
Experiment [5] is described as follows: qHTS of pediatric cancer cell lines to identify multiple opportunities for drug repurposing: Primary screen for Rh18 cells (AID 1347102). Further: nearly all actives have a fitted effect of over 65% in size. Further: potency means the concentration at half of the fitted maximal effect. In short, it runs like this:
as §3

A short description of experiment [6]: qHTS of pediatric cancer cell lines to identify multiple opportunities for drug repurposing: Primary screen for OHS-50 cells (AID 1347103). Further: nearly all actives have a fitted effect of over 40% in size. Further: potency means the concentration at half of the fitted maximal effect. In short, it runs like this: as §1
A short description of experiment [7]: qHTS of pediatric cancer cell lines to identify multiple opportunities for drug repurposing: Primary screen for RD cells (AID 1347104). Further: nearly all actives have a fitted effect of over 55% in size. Further: potency means the concentration at half of the fitted maximal effect. In short, it runs like this:
as §2

Experiment [8] can be described thus: qHTS of pediatric cancer cell lines to identify multiple opportunities for drug repurposing: Primary screen for Rh41 cells (AID 1347108). Further: nearly all actives have a fitted effect of over 70% in size. Further: potency means the concentration at half of the fitted maximal effect. In short, it runs like this: as §2
The nature of experiment [9]: qHTS of pediatric cancer cell lines to identify multiple opportunities for drug repurposing: Confirmatory screen for A673 cells (AID 1347110).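 Further: potency means the concentration at half of the fitted maximal effect; cells exposed to compound for 48 h before the viability read; nearly all actives have a fitted effect of over 65% in size.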 In short, it runs like this:
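A673 cells seeded at 500-1,000 cells/well, rested 5 h, then dosed; primary MIPE 11-point (0.78 nM to 46 µM), NPC (0.59 nM to 46 µM); confirmatory 11-point. CellTiter-Glo luminescence after 48 h.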

Experiment [10] is described as follows: qHTS of pediatric cancer cell lines to identify multiple opportunities for drug repurposing: Confirmatory screen for SK-N-MC cells (AID 1347111).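 Further: potency means the concentration at half of the fitted maximal effect; cells exposed to compound for 48 h before the readout; nearly all actives have a fitted effect of over 70% in size.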 In short, it runs like this: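 Metabolically active cells were quantified by ATP-dependent luminescence (CellTiter-Glo, 15 min at room temperature) following 48 h treatment. Cells had been plated at 500-1,000 per well and settled for 5 h beforehand.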

Experiment [11] in a line: qHTS of pediatric cancer cell lines to identify multiple opportunities for drug repurposing: Confirmatory screen for LAN-5 cells (AID 1347113). Further: nearly all actives have a fitted effect of over 65% in size. Further: potency means the concentration at half of the fitted maximal effect. In short, it runs like this: as §3
Experiment [12] can be described thus: qHTS of pediatric cancer cell lines to identify multiple opportunities for drug repurposing: Confirmatory screen for DAOY cells (AID 1347114). Further: nearly all actives have a fitted effect of over 65% in size. Further: potency means the concentration at half of the fitted maximal effect. In short, it runs like this: (§4)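 Viability measured as metabolically active cells via CellTiter-Glo luminescence following 48 hours of compound exposure, 11-point dilutions in confirmatory testing. 500-1,000 cells/well plated 5 hours before dosing; controls were DMSO and 2.3 µM bortezomib.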

Experiment [13] can be described thus: qHTS of pediatric cancer cell lines to identify multiple opportunities for drug repurposing: Confirmatory screen for SJ-GBM2 cells (AID 1347116). Further: nearly all actives have a fitted effect of over 60% in size. Further: potency means the concentration at half of the fitted maximal effect. In short, it runs like this:
as §4

Experiment [14] is described as follows: qHTS of pediatric cancer cell lines to identify multiple opportunities for drug repurposing: Confirmatory screen for BT-37 cells (AID 1347117). Further: potency means the concentration at half of the fitted maximal effect; nearly all actives have a fitted effect of over 55% in size. In short, it runs like this:
as §3

Experiment [15] in a line: qHTS of pediatric cancer cell lines to identify multiple opportunities for drug repurposing: Confirmatory screen for MG 63 (6-TG R) cells (AID 1347119). Further: nearly all actives have a fitted effect of over 55% in size. Further: potency means the concentration at half of the fitted maximal effect. In short, it runs like this: as §3
Experiment [16] can be described thus: qHTS of pediatric cancer cell lines to identify multiple opportunities for drug repurposing: Primary screen for Saos-2 cells (AID 1347097). Further: nearly all actives have a fitted effect of over 40% in size. Further: potency means the concentration at half of the fitted maximal effect. In short, it runs like this: as §2
A short description of experiment [17]: qHTS of pediatric cancer cell lines to identify multiple opportunities for drug repurposing: Primary screen for control Hh wild type fibroblast cells (AID 1347106).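 Further: series mostly up to about 46 µM; a drop in luminescence marks cytotoxicity and a rise apparent proliferation; nearly all actives have a fitted effect of over 55% in size.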 In short, it runs like this:
as §3

Experiment [18] can be described thus: qHTS of pediatric cancer cell lines to identify multiple opportunities for drug repurposing: Primary screen for MG 63 (6-TG R) cells (AID 1347105). Further: nearly all actives have a fitted effect of over 50% in size. Further: potency means the concentration at half of the fitted maximal effect. In short, it runs like this: as §2
The nature of experiment [19]: qHTS of pediatric cancer cell lines to identify multiple opportunities for drug repurposing: Primary screen for Rh30 cells (AID 1347107). Further: series mostly up to about 46 µM; nearly all actives have a fitted effect of over 75% in size. In short, it runs like this: as §3
Experiment [20] can be described thus: qHTS of pediatric cancer cell lines to identify multiple opportunities for drug repurposing: Confirmatory screen for NB-EBc1 cells (AID 1347115).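 Further: cells exposed to compound for 48 h before the viability read; nearly all actives have a fitted effect of over 45% in size.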 In short, it runs like this: as §3

With `C[n+]1c2cc(N)ccc2cc2ccc(N)cc21` (tested in a mixture with another compound), the Potency is 3.86 µM (active) in experiment [1]; 7.5 µM (active) in [2]; 5.96 µM (active) in experiment [3]; 3.89 µM (active) in experiment [4]; 8.41 µM (active) in experiment [5]; 17.4 µM (active) in experiment [6]. Moreover, the Potency in experiment [7] was 15 µM (active); in experiment [8], 16.8 µM (active); in [9] it was 5.22 µM (active); in experiment [10], 6.57 µM (active); in experiment [11] it was 3.29 µM (active); in experiment [12], 6.57 µM (active). Besides, the Potency was 13.1 µM (active) in [13], 0.827 µM (active) in [14] and 14.7 µM (active) in [15].

For the molecule `O=C(CCN1CCC(c2ccccc2)C1)c1ccc2c(c1)OCCO2` (stereo unspecified), the Potency in [16] is 23.7 µM (active). Besides, the Potency result in [5] and in [17] was “inactive” throughout.

Turning to `C#C[C@]1(OC(C)=O)CC[C@H]2[C@@H]3CCC4=C[C@@H](OC(C)=O)CC[C@@H]4[C@H]3CC[C@@]21C`, the Potency result in experiment [1], in experiment [2], in experiment [5], in [18], in experiment [17] and in experiment [8] was “inactive” in each case. In addition, the Potency in [6] was 15.5 µM (active).

On to `Cc1cc(N)c2cc(NC(=O)Nc3ccc4nc(C)cc(N)c4c3)ccc2n1`, for which the Potency entry in experiment [16], in experiment [3], in experiment [4], in experiment [5], in [6] and in [17] was “inactive” each time. Besides, the Potency result in [19] and in experiment [8] was “inactive” each time.

For `CC(C)(C)CC(C)(C)c1ccc(OCCOCC[N+](C)(C)Cc2ccccc2)cc1`, the Potency was 13.3 µM (active) in experiment [16]; 21.1 µM (active) in experiment [3]; 8.71 µM (active) in experiment [4]; 10.6 µM (active) in experiment [5]; 26.6 µM (active) in experiment [7]; 26.6 µM (active) in experiment [18]. Also, in experiment [8], the Potency was 16.8 µM (active).

For `CC(=O)OCC(=O)[C@@]12OC(C)(C)O[C@@H]1C[C@H]1[C@@H]3C[C@H](F)C4=CC(=O)C=C[C@]4(C)[C@@]3(F)[C@@H](O)C[C@@]12C`, the Potency entry in experiment [1], in experiment [2], in experiment [3], in experiment [4], in [5] and in [7] was “inactive” each time. Also, the Potency entry in experiment [18], in experiment [17], in [8], in experiment [11], in [12] and in [20] was “inactive” throughout. In addition, the Potency entry in experiment [13] and in experiment [15] was “inactive” each time.

As to `O=S1(=O)c2cccc3cccc(c23)N1CCCN1CCN(c2ccc(F)cc2)CC1`, the Potency result in experiment [16], in experiment [2], in [4], in experiment [5], in [7] and in experiment [18] was “inactive” throughout. Moreover, the Potency result in experiment [17], in experiment [19] and in [8] was “inactive” throughout.

Regarding `N[C@H](Cc1c[nH]c2ccccc12)C(=O)O`, the Potency result in experiment [1], in experiment [2], in [3], in [4], in [5] and in experiment [6] was “inactive” throughout. The Potency entry in [7], in experiment [17], in [19] and in [8] was “inactive” in each case.

`CC(=O)c1ccc2c(c1)N(CCCN1CCC(CCO)CC1)c1ccccc1S2`: the Potency result in experiment [16], in experiment [2], in experiment [3], in experiment [18], in [17] and in experiment [8] was “inactive” each time.

Regarding `C/C=C(/C(=C/C)c1ccc(O)cc1)c1ccc(O)cc1`, in experiment [16], the Potency is 21.1 µM (active). The Potency entry in experiment [3], in experiment [5], in experiment [17], in experiment [19] and in experiment [8] was “inactive” each time.

Take `COc1cc2c(cc1OC)C(=O)C(CC1CCN(Cc3ccccc3)CC1)C2` (stereo unspecified): the Potency result in experiment [16], in experiment [4], in experiment [5], in experiment [7], in [18] and in experiment [17] was “inactive” each time. The Potency entry in [19] and in experiment [8] was “inactive” in each case.

On to `CNCC[C@@H](Oc1ccccc1C)c1ccccc1`, for which the Potency entry in [1], in experiment [2], in [3], in experiment [4], in experiment [5] and in experiment [7] was “inactive” throughout. Also, the Potency entry in [18], in experiment [17], in [19] and in experiment [8] was “inactive” in each case.

As for `CCCC(=O)Nc1ccc(OCC(O)CNC(C)C)c(C(C)=O)c1` (stereo unspecified), the Potency result in experiment [1], in [2], in experiment [3], in experiment [4], in [5] and in experiment [6] was “inactive” in each case. Moreover, the Potency entry in [7], in experiment [18], in experiment [17], in experiment [19] and in experiment [8] was “inactive” each time.

On to `CC(Cc1cccc(C(F)(F)F)c1)NCCOC(=O)c1ccccc1` (stereo unspecified), for which the Potency result in experiment [1], in experiment [2], in experiment [3], in [4], in experiment [5] and in [7] was “inactive” in each case. For the same molecule, the Potency result in experiment [17], in [19] and in experiment [8] was “inactive” each time.

Regarding `Cc1c(C)n(CCN(C)C)c2ccc(C(=O)OCCN(C)C)cc12`, the Potency result in [16], in [2], in experiment [3], in experiment [5], in experiment [6] and in [7] was “inactive” in each case. Moreover, the Potency result in [17], in [19] and in experiment [8] was “inactive” throughout.

Take `CN1CCN(CCCN2c3ccccc3Sc3ccc(S(=O)(=O)N(C)C)cc32)CC1`: the figures for the Potency in experiment [1], in [5] and in [6] were 15.4 µM (active), 23.7 µM (active) and 24.6 µM (active), respectively. The Potency entry in experiment [2], in experiment [17] and in [8] was “inactive” each time.

With `CCOc1ccc(NC(=O)CC(C)O)cc1` (stereo unspecified), the Potency result in experiment [1], in experiment [2], in experiment [3], in [4], in experiment [5] and in experiment [6] was “inactive” each time. Further, the Potency entry in [7], in experiment [18], in [17], in experiment [19] and in experiment [8] was “inactive” in each case.

As to `CC(C)(C)CC(C)(C)c1ccc(O)c(Cc2ccc(Cl)cc2Cl)c1`, the Potency in experiment [16] was 16.8 µM (active); in [3] it was 21.1 µM (active); in experiment [6] it was 24.6 µM (active); in experiment [18] it was 26.6 µM (active). The Potency entry in [17] was “inactive”.

Take `CC(C)NC[C@@H](O)COc1cccc2ccccc12`: the Potency entry in experiment [1], in [2], in experiment [3], in [4], in [5] and in experiment [18] was “inactive” in each case. Moreover, the Potency result in experiment [17], in experiment [19] and in experiment [8] was “inactive” throughout. Further, the Potency in experiment [7] was 26.6 µM (active).

On to `O=c1c(-c2ccccc2)c1-c1ccccc1`, for which the Potency in [16] is 11.9 µM (active); in [2] it was 8.41 µM (active); in experiment [3], 18.8 µM (active); in [4], 5.5 µM (active); in experiment [7], 18.8 µM (active).

As for `CN1CCC(=C2c3ccccc3Sc3ccccc32)CC1`, the Potency in [1] was 19.4 µM (active); in [6] it was 17.4 µM (active). The Potency entry in [2], in experiment [3], in experiment [17], in [19] and in [8] was “inactive” in each case.
